# From ChEMBL document CHEMBL3988442, “University of Dundee, Small-Polar-MMV Screening Library” (2021)
# Out of some 66,000 compounds screened, about 960 (1.5%) showed an effect of 50% or more. Shown is part of a subset that was picked to be rich in strong results.
# Tested on: Trypanosoma brucei
# Experiment: Trypanosoma brucei 72 hour study
# Type: functional, organism-based
# Design: scale not given: in the data most compounds retested in dose-response had high values
smiles,measurement,setting,value
O=C(O)C(F)(F)F.O=C(c1ccnnc1)N1CC[C@]2(C[C@H](Oc3ncccc3F)CO2)C1,Percent Effect,"30 µM, 30.03 µM",-5.807%
Cn1ccc(CNC(=O)Nc2ccc(S(=O)(=O)C(F)F)cc2)c1,Percent Effect,"30 µM, 30.03 µM",-7.299%
CN(C)c1ccc(CNC(=O)Nc2ccc(S(=O)(=O)C(F)F)cc2)cc1,Percent Effect,"30 µM, 30.03 µM",71.22%
COc1ccc(CNC(=O)Nc2ccc(S(=O)(=O)C(F)F)cc2)cc1,Percent Effect,"30 µM, 30.03 µM",-8.777%
COCCNC(=O)CN1CCN(c2nc(C)cs2)CC1,Percent Effect,10 µM,-57.99%
CC(C)C(=O)Nc1ccc(Oc2ccc3c(c2)OCO3)nc1,Percent Effect,"30 µM, 30.03 µM",-14.33%
CCC(=O)NCCCn1c(-c2cccnc2C)cc2cccnc21.Cl,Percent Effect,"30.3 µM, […]",-13.2%
CCN(Cc1cccs1)C(=O)c1ccc(=O)n(C)c1,Percent Effect,"30.3 µM, […]",-2.313%
CN(Cc1cccs1)C(=O)c1ccc(=O)n(C)c1,Percent Effect,"30.3 µM, […]",98.98%
COCCN(Cc1cccs1)C(=O)c1ccc(=O)n(C)c1,Percent Effect,"30.3 µM, […]",-3.424%
COc1ccc(NC(=O)Cn2nc(C)c(C)cc2=O)cc1OC,Percent Effect,"30.3 µM, […]",-10.01%
Cc1cc(=O)n(CC(=O)Nc2ccc(Cl)cc2)nc1C,Percent Effect,"30 µM, 30.03 µM",-26.52%
COc1ccc(NC(=O)Cn2nc(C)c(C(C)=O)c2C)cc1,Percent Effect,"30.3 µM, […]",101.9%
COc1ccc(NC(=O)Cn2nc(C)c(C)cc2=O)cc1,Percent Effect,"30 µM, 30.03 µM",-33.88%
CC(=O)c1c(C)nn(CC(=O)Nc2ccc(Br)cc2)c1C,Percent Effect,"30.3 µM, […]",101.3%
CC(=O)c1c(C)nn(CC(=O)Nc2ccc(F)cc2)c1C,Percent Effect,"30.3 µM, […]",-35.96%
Cc1ccc(Nc2nccc(C3CCN(CC(N)=O)C3)n2)nc1 (stereo not given),Percent Effect,"30.3 µM, […]",-50.23%
O=C(O)C(F)(F)F.O=C(c1ccccc1)N1CCC[C@]2(C[C@@H](OCc3ccccn3)CO2)C1,Percent Effect,"30.3 µM, […]",-136.6%
O=C(C1CC1)N1CCCC1c1nnc2n1CCCCC2 (stereo not given),Percent Effect,"30 µM, 30.03 µM",-31.5%
CN(C)C(=O)CN1CCn2cc(Cn3cccn3)nc2C1.O=C(O)C(F)(F)F.O=C(O)C(F)(F)F,Percent Effect,"30 µM, 30.03 µM",-43.32%
CCNc1cc2c(nn1)CCN(C(=O)c1cc3cccc(C)c3o1)C2,Percent Effect,10 µM,-32.26%
same,Percent Effect,"30.3 µM, […]",29.79%
CC(C)CN1Cc2nc(N3CCCC(C)C3)ncc2C1=O (stereo not given),Percent Effect,"30 µM, 30.03 µM",-5.722%
Cl.Cl.O=C(CN1CCN(CC(O)C2CC2)CC1)NCc1ccccc1Cl (stereo not given),Percent Effect,"30.3 µM, […]",-15.94%
COc1ccc(C(=O)NCCCOC(C)c2ccccc2)c(OC)c1 (stereo not given),Percent Effect,"30.3 µM, […]",17.87%
OC(CNc1ncnc2c1CCNCC2)C(F)(F)F (stereo not given),Percent Effect,"30 µM, 30.03 µM",-18.54%
OC(CNc1nc(C2CCCC2)nc2c1CCNCC2)C(F)(F)F (stereo not given),Percent Effect,"30 µM, 30.03 µM",99.48%
Cc1nc2c(c(NCC(O)C(F)(F)F)n1)CCNCC2 (stereo not given),Percent Effect,"30 µM, 30.03 µM",-77.95%
N#Cc1cccc(CN2CCC3(CC2)CC(c2ccncc2)C(=O)N3)c1.O=C(O)C(F)(F)F.O=C(O)C(F)(F)F (stereo not given),Percent Effect,"30 µM, 30.03 µM",43.46%
CCOc1ncccc1NC(=O)c1cc(C)sc1C,Percent Effect,"30 µM, 30.03 µM",-36.47%
CCOc1ncccc1NC(=O)c1ccc(C)s1,Percent Effect,"30 µM, 30.03 µM",-25.8%
CCOc1ncccc1NC(=O)c1cc(C)c(C)s1,Percent Effect,"30 µM, 30.03 µM",63.47%
Cc1cccc(CN(Cc2cccnc2)C2CC(C)(C)NC(C)(C)C2)n1.O=C(O)CC(O)(CC(=O)O)C(=O)O,Percent Effect,"30.3 µM, […]",-21.3%
Cn1cccc1C(O)CNS(=O)(=O)c1ccccc1F (stereo not given),Percent Effect,"30.3 µM, […]",21.76%
CN1CC2(CCN(Cc3cccnc3)CC2)c2cccc(F)c21.Cl,Percent Effect,"30.3 µM, […]",100.8%
COc1ccc(-n2ccnc2-c2ccc(C(=O)O)s2)cc1CO,Percent Effect,"30 µM, 30.03 µM",-62.12%
CC(C)Nc1cc(-c2c[nH]nc2C2CCN(C(=O)C3CC3)C2)ccn1 (stereo not given),Percent Effect,"30.3 µM, […]",99.82%
O=C1CC(N(C(=O)c2csc(-c3ccccc3)n2)C2CC2)C(=O)N1 (stereo not given),Percent Effect,"30 µM, 30.03 µM",9.836%
CC(=O)NCC(=O)N1CCCC(C(=O)c2ccc(C(C)(C)C)cc2)C1 (stereo not given),Percent Effect,"30.3 µM, […]",-72.68%
Cl.O[C@@H]1CN(Cc2ccc(F)cc2)CC[C@H]1NCc1ccccn1,Percent Effect,"30.3 µM, […]",5.839%
COc1ccccc1NC(=O)NCCCn1nc2ccccn2c1=O,Percent Effect,"30.3 µM, […]",-15.65%
COCCn1ccc2cc(NC(=O)COC)ccc21,Percent Effect,"30 µM, 30.03 µM",51.21%
CCOCC1CN(C(=O)Cc2ccccn2)Cc2cnn(C)c21.O=C(O)C(F)(F)F.O=C(O)C(F)(F)F (stereo not given),Percent Effect,"30.3 µM, […]",-7.447%
Cc1nc(C)c(C(=O)N2Cc3ccccc3OCC2CN(C)C)o1.Cl.Cl (stereo not given),Percent Effect,"30.3 µM, […]",-20.04%
Fc1ccc(-c2cnc(C3CCNCC3)cn2)cc1,Percent Effect,"30.3 µM, […]",58.37%
CCCc1nnc(NCCc2noc(C3CCCC3)n2)o1,Percent Effect,"30 µM, 30.03 µM",-39.45%
Cn1ncc2c1CCCC2NCc1cccnc1 (stereo not given),Percent Effect,"30 µM, 30.03 µM",-8.249%
Cc1c(Br)cc2c(c1C)OCC(N(C)C)C2=O (stereo not given),Percent Effect,"30.3 µM, […]",0.8254%
Cc1cccnc1NCCNC(=O)c1cnc(-c2cccs2)nc1O,Percent Effect,"30 µM, 30.03 µM",-4.334%
CNC(=O)CN1CCOCC2(C1)CN(C(=O)CC(C)C)CCO2.O=C(O)C(F)(F)F (stereo not given),Percent Effect,"30 µM, 30.03 µM",-16.33%
Cl.c1cncc(CNc2cncc(C3CCCN3)n2)c1 (stereo not given),Percent Effect,"30.3 µM, […]",-3.878%
Cc1ccoc1C(=O)N1C[C@H](OCc2cccnc2)[C@H]2OCCC[C@H]21.O=C(O)C(F)(F)F,Percent Effect,"30 µM, 30.03 µM",55.38%
Cc1nc(CNC(=O)N2CCN(c3ccc(Cl)cn3)CC2)sc1C,Percent Effect,"30.3 µM, […]",8.84%
Cc1ncc2c(n1)CN(Cc1cccc3c1OCCO3)CC2,Percent Effect,"30 µM, 30.03 µM",-9.069%
CN1CCCc2c1nc1c(c2N)CCCC1.O=C(O)C(=O)O,Percent Effect,"30.3 µM, […]",6.357%
CCCC(=O)N(CCN1CCOCC1)c1nc2c(OC)ccc(C)c2s1.Cl,Percent Effect,"30.3 µM, […]",13.57%
O=C(NCCC1COc2ccccc2O1)c1ccc(-c2cc[nH]n2)nc1 (stereo not given),Percent Effect,"30 µM, 30.03 µM",51.23%
CNC(=O)[C@@H]1C[C@H]2CN(Cc3ccc(C)s3)C[C@H]2N1C(C)=O.O=C(O)C(F)(F)F.O=C(O)C(F)(F)F,Percent Effect,"30.3 µM, […]",-19.68%
CCN1CCN(c2ccccc2NC(=O)NCc2ccon2)CC1,Percent Effect,"30.3 µM, […]",-63.99%
CCC(O)CN1CCN(C(=O)c2cnn(-c3ccccc3F)c2)CC1 (stereo not given),Percent Effect,"30 µM, 30.03 µM",22.96%
Cl.O=C(Nc1cccc(F)c1)C1=NOC2(CCNCC2)C1,Percent Effect,"30.3 µM, […]",-7.13%
Cc1ccc(C)c(OCc2nnc(SCC3CCCN(C)C3)o2)c1 (stereo not given),Percent Effect,"30.3 µM, […]",77.52%
Cc1nc(CN2CCC3(CC2)NC(=O)CC3c2ccccc2)cs1.O=C(O)C(F)(F)F (stereo not given),Percent Effect,"30.3 µM, […]",10.42%
CCSc1cncc(N2CCC(C(=O)Nc3ccccn3)CC2)n1,Percent Effect,"30.3 µM, […]",12.36%
Cc1ccc(CN2CC3(CCN(C(=O)c4cscn4)C3)C2)o1.O=C(O)C(F)(F)F,Percent Effect,"30 µM, 30.03 µM",-9.237%
